# Measurements reported in PubChem BioAssay.
# Results with a measured potency or affinity are listed apart. Activity calls are given as the source filed them.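 How the source made its calls: active means a fitted half-maximal concentration no higher than twice the top valid tested dose, with signal falling as cells die; inconclusive means flat curve between -70% and -30%, or poor fit; inactive means the rest, including signal rising instead of falling.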
# Experiment: HeLa cell cytotoxicity, dose response, cytotoxicity control, ATP luminescence, cherry-pick samples (AID 687004)
# Conditions: HeLa viability, ATP luminescence (CellTiter-Glo), 48 h; series mostly up to 26 µM
row,SMILES,outcome
1,CC(C)NC(=O)N(C)C[C@H]1OCCCC[C@H](C)Oc2ccc(NC(=O)c3ccccc3)cc2C(=O)N([C@@H](C)CO)C[C@@H]1C,inactive
2,CCCN1C[C@H](C)[C@@H](OC)CN(C)C(=O)c2cc(NC(=O)c3cccc(F)c3)ccc2OC[C@@H]1C,inactive
3,O=C(Nc1ccccc1N1CCOCC1)c1cccc([N+](=O)[O-])c1,inactive
4,CCCNC(C)C(=O)Nc1ccccc1C (stereo not given),inactive
5,COCCNC(=O)C[C@@H]1C[C@H]2c3cc(NC(=O)C4CCOCC4)ccc3O[C@H]2[C@H](CO)O1,inactive
6,O=C(NC1CCCCC1)N[C@H]1C=C[C@@H](CC(=O)N2CCOCC2)O[C@@H]1CO,inactive
7,COCCNC(=O)C[C@H]1C[C@@H]2c3cc(NC(=O)C4CCC4)ccc3O[C@@H]2[C@H](CO)O1,inactive
8,O=C(NCCN1CCCCC1)[C@H]1N[C@H]2c3ccc(-c4ccncc4)c(=O)n3C[C@H]2[C@@H]1CO,inactive
9,C[C@H](O)C#Cc1ccc2c(c1)O[C@H](CN(C)Cc1ccncc1)[C@H](C)CN([C@H](C)CO)S2(=O)=O,inactive
10,C[C@H]1CN([C@@H](C)CO)C(=O)c2ccccc2-c2ccccc2CO[C@H]1CN(C)S(=O)(=O)c1cccc(C#N)c1,inactive
11,Cc1cccc(C)c1NC(=O)CN(C)C(=O)C1CC1C (stereo not given),inactive
12,Cc1noc(C)c1S(=O)(=O)Nc1ccc2c(c1)C(=O)N([C@@H](C)CO)C[C@@H](C)[C@@H](CN(C)Cc1ccccc1)OCCCC[C@H](C)O2,inactive
13,CCN(Cc1ccccc1)C(=O)COc1ccccc1,inactive
14,Cc1ccc(NC(=O)N2CCCC2C(=O)Nc2c(C)cc(C)cc2C)cc1 (stereo not given),inactive
15,Cc1ccc(S(=O)(=O)N[C@H]2C=C[C@@H](CC(=O)N3CCC(Cc4ccccc4)CC3)O[C@H]2CO)cc1,inactive
16,C[C@@H]1CN([C@@H](C)CO)C(=O)Cc2cc(NC(=O)c3ccncc3)ccc2O[C@H]1CN(C)Cc1ccncc1,inactive
17,Cc1noc(C)c1S(=O)(=O)Nc1ccc2c(c1)CC(=O)N([C@H](C)CO)C[C@H](C)[C@@H](CN(C)S(=O)(=O)c1cn(C)cn1)O2,inactive
18,O=C(NCCN1CCCCC1)[C@@H]1N[C@@H]2c3ccc(-c4ccncc4)c(=O)n3C[C@@H]2[C@H]1CO,inactive
19,COC(=O)C1=C(C)N(Cc2ccccc2)C(=S)N[C@H]1c1ccc(Br)cc1,inactive
20,S=C(Nc1ccc(Cl)cc1Cl)Nc1ccccc1Oc1ccccc1,inactive

row,SMILES,outcome
1,COCCN1C(=S)N[C@@H](c2ccccc2)C(C(=O)OC)=C1C,inactive
2,Cc1cccc(-c2ccc([C@H]3[C@H](CO)N4CCCCN(C(=O)c5ccc6c(c5)OCO6)C[C@@H]34)cc2)c1,inactive
3,CCCC(=O)N1CCC1(C)C(=O)Nc1ccc(C)cc1 (stereo not given),inactive
4,C[C@@H]1CCCCO[C@@H](CN(C)C(=O)Nc2cccc3ccccc23)[C@@H](C)CN([C@H](C)CO)C(=O)c2cc(NS(=O)(=O)c3ccccc3)ccc2O1,inactive
5,CCNC(=O)C[C@H]1CC[C@H](NC(=O)NC2CCCCC2)[C@@H](CO)O1,inactive
6,COc1cccc(S(=O)(=O)Nc2ccc3c(c2)[C@H]2C[C@H](CC(=O)N(C)C)O[C@@H](CO)[C@H]2O3)c1,inactive
7,C[C@H]1CN([C@@H](C)CO)C(=O)Cc2cc(NS(C)(=O)=O)ccc2O[C@@H]1CN(C)Cc1ccc(Cl)c(Cl)c1,inactive
8,C[C@@H]1CN([C@H](C)CO)S(=O)(=O)c2ccc(C#C[C@@H](C)O)cc2O[C@@H]1CN(C)Cc1ccncc1,inactive
9,C[C@H]1CN([C@@H](C)CO)C(=O)Cc2cc(N(C)C)ccc2O[C@@H]1CN(C)C(=O)Nc1ccc(C(F)(F)F)cc1,inactive
10,CCCC(=O)Nc1ccc2c(c1)C(=O)N(C)C[C@H](OC)[C@@H](C)CN(C(=O)c1cccnc1)[C@@H](C)CO2,inactive
11,CCCC(C)(C)C(=O)N1CCC1(C)C(=O)Nc1ccc(C)cc1 (stereo not given),inactive
12,Cc1noc(C)c1NC(=O)N(C)C[C@H]1OCCCC[C@H](C)Oc2ccc(NC(=O)NC(C)C)cc2C(=O)N([C@@H](C)CO)C[C@@H]1C,inactive
13,COc1ccc(NC(=S)NCc2ccc(Cl)cc2)c(OC)c1,inactive
14,CC(C)NC(=O)Nc1ccc2c(c1)C(=O)N([C@@H](C)CO)C[C@@H](C)[C@H](CN(C)C(=O)c1ccncc1)OCCCC[C@H](C)O2,inactive
15,O=C(NCCc1ccccc1)[C@@H]1[C@@H](CO)[C@@H]2Cn3c(cccc3=O)[C@H]1N2C(=O)C1CCC1,inactive
16,C[C@@H]1CN([C@@H](C)CO)C(=O)c2cc(NC(=O)C3CC3)ccc2O[C@H]1CN(C)CC1CCCCC1,inactive
17,CO[C@@H]1CN(C)C(=O)c2cc(NS(=O)(=O)c3cccc(C)c3)ccc2OC[C@@H](C)NC[C@H]1C,inactive
18,CNC[C@@H]1OCCCC[C@@H](C)Oc2ccc(NC(=O)Nc3ccc4c(c3)OCO4)cc2C(=O)N([C@H](C)CO)C[C@@H]1C,inactive
19,COc1ccccc1CNC(=S)NCc1ccc(Cl)cc1,inactive
20,Cc1noc(C)c1NC(=O)Nc1ccc2c(c1)C(=O)N([C@@H](C)CO)C[C@H](C)[C@H](CN(C)CC1CCCCC1)O2,inactive
